Measurements published in PubChem BioAssay (NCATS).
Results filed as inconclusive are left out. A call without a number means that no potency is given here. Activity calls are given as the source filed them. Calls come from the whole dose curve; as a rule, active = well fitted inhibition curve with a large enough effect; inconclusive = small, poorly fitted or top-dose-only effect; inactive = flat fitted curve, though single readings scatter.

Each molecule was assayed against Calcium and integrin-binding protein 1 (Homo sapiens) (UniProt Q99828) (assay: Primary qHTS for Identification of Calcium Integrin Binding Protein 1 (CIB1) Competitor (AID 1508620; note: top concentration of the series differs between compounds)). Conditions: CIB1-GST / FITC-alphaIIb peptide fluorescence polarization; series mostly up to 114 µM.
Outline: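 Fluorescence polarization competition: GST-tagged CIB1 (1 uM final) preincubated with compound 15 min at room temperature, then FITC-labelled alphaIIb peptide (100 nM final) added. After 15 min at room temperature, polarization read at Ex 480/Em 540.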

Sequence of Calcium and integrin-binding protein 1 (Homo sapiens) (Q99828 whole entry, looked up): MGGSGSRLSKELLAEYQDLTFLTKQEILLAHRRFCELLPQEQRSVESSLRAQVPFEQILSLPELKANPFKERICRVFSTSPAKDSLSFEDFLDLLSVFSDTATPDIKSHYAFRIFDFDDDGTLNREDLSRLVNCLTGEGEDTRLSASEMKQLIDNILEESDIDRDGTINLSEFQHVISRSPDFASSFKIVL

SMILES	Potency
O=S(=O)(c1ccccc1)N1CCN(c2nccc(-c3cccs3)n2)CC1	inactive
COc1ccc(-c2nnc3n2N=C(c2cc(OC)ccc2OC)CS3)c(OC)c1	inactive
Cc1cn([C@H]2C[C@H](N[S+](=O)([O-])c3ccc4c(c3)OCCO4)[C@@H](CO)O2)c(=O)[nH]c1=O	inactive
Cc1cnc(-c2ccccc2C2COC2)nc1NCC1CCN(c2cccnc2)CC1	inactive
COc1ccc(C2Nc3ccccc3C(=O)N2Cc2ccc(C)o2)cc1COc1c(C)cccc1C (stereo not drawn)	inactive
CC(C)(C)c1ccc(NC(=O)c2cccs2)cn1	inactive
Oc1ccc(CNc2cccc(F)c2)c2cccnc12	inactive
Cc1cc(C)n2ncc(C(=O)Nc3ccccc3)c2n1	inactive
O=C1CCc2cc(S(=O)(=O)Nc3ccc4ncccc4c3)ccc2N1	inactive
Cc1ccc(OCCn2c(CCNC(=O)c3ccc(C(F)(F)F)cc3)nc3ccccc32)cc1	inactive
COc1ccc(-c2nnc(NC(=O)Nc3ccc4ccccc4c3)s2)cc1OC	inactive
Cn1ccc2cc(-c3ccc4ncnc(NCc5cccc(F)c5)c4c3)ccc21	inactive
O=C1CCCC2=C1[C@@]1(CCC(c3ccccc3)C1)N=C(Nc1nc3ccccc3o1)N2 (stereo partly drawn)	inactive
Cc1ccc(NS(=O)(=O)c2ccc3ccccc3c2)cc1C	inactive
O=C1CCc2cc(S(=O)(=O)Nc3cccc4ccccc34)ccc2N1	inactive
FC(F)(F)c1ccc(-c2ccc(CNc3nc(-c4ccccc4C(F)(F)F)nc4ccccc34)cc2)cn1	inactive
NC(=O)C1CCN(c2nccc(-c3ccc4c(c3)OCCO4)n2)CC1	inactive
COc1ccc(Cl)cc1S(=O)(=O)N1CCN(S(=O)(=O)c2ccc3c(c2)OCCO3)CC1	inactive
Cc1ccc(N[S+](=O)([O-])c2cc3c(cc2Cl)CCC(=O)N3)cc1Br	inactive
Cc1cc(NC(=S)N2CCN(c3cccc(C(F)(F)F)c3)CC2)nc2ccccc12	inactive
O=C1c2ccccc2C(=O)N1Cc1ccccn1	inactive
Fc1ccc(-c2noc(CCCCSc3nnc(-c4cccc5ccccc45)o3)n2)cc1	inactive
O=c1c2ccccc2nc2sc(Nc3cccc(-c4ccncc4)c3)nn12	inactive
